Test results as given in PMC6925144, “A prospective compound screening contest identified broader inhibitors for Sirtuin 1” (Scientific Reports, 2019).
The full ranking holds about 3,200 compounds; the median of “TSA(with NAD+) / Primary screening (TSA) / delta Tm (K)” is about -0.04, and the highest 2% start at about 0.37. The sample as a whole holds a higher share of the highest values than the screen did.

Target: NAD-dependent deacetylase Sirtuin 1 (human, UniProt Q96EB6)
Assay: primary screen, delta tm
Set-up: single well (n = 1, as 'the same TSA')
Settings: 10 µM

NAD-dependent deacetylase Sirtuin 1, sequence (Q96EB6 2-747 limits assumed): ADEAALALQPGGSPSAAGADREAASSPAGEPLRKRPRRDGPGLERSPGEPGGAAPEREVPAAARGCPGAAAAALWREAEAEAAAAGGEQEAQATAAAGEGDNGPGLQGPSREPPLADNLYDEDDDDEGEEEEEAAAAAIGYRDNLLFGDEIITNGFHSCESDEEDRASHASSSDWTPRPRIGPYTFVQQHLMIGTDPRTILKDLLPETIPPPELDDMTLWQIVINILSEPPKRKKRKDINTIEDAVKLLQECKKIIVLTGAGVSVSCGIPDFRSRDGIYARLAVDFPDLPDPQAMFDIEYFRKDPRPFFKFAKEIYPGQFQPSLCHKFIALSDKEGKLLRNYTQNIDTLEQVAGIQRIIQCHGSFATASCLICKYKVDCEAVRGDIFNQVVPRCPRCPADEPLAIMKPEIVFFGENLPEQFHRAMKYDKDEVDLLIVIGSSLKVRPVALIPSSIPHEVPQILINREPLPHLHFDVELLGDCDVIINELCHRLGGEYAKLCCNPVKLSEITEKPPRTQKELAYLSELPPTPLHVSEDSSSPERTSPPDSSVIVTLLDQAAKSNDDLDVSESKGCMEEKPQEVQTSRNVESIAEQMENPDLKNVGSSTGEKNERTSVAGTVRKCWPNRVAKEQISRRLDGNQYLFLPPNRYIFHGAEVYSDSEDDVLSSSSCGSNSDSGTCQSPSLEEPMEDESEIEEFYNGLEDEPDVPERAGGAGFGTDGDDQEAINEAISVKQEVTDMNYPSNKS

First: Cc1cc(C=C2C(=O)NC(=S)NC2=O)c(C)n1-c1ccc(F)cc1
Second: Cc1nn(-c2ccc(F)cc2)c(C)c1CNCc1ccccc1
The “TSA(with NAD+) / Primary screening (TSA) / delta Tm (K)” value of the first is lower: -0.48 K for the first, -0.23 K for the second.

Going from `CNS(=O)(=O)c1ccc(CCC(=O)Nc2ccccc2Cc2ccccc2)cc1` to `NS(=O)(=O)c1ccc(C(=O)Nc2ccc3c(c2)-c2ccccc2C3)cc1`, the “TSA(with NAD+) / Primary screening (TSA) / delta Tm (K)” value rises from 0.07 K to 0.68 K.

Compared with `O=C1COc2cc(C(=O)Nc3ccc4c(c3)-c3ccccc3C4)ccc2N1`, `C/C(=N/N)c1ccc2c(c1)-c1ccccc1C2` is lower in “TSA(with NAD+) / Primary screening (TSA) / delta Tm (K)” value: 0.11 K for the first, -0.14 K for the second.

Compared with `CC1CCC(C(N)=O)CN1c1ncnc2ccsc12` (stereo not drawn), `COc1ccnc(N2CCN(C(=O)c3ccc(C(N)=O)s3)CC2)n1` is lower in “TSA(with NAD+) / Primary screening (TSA) / delta Tm (K)” value: 0.05 K for the first, -0.13 K for the second.

Compared with `O=C(CN1CCN(Cc2cscn2)CC1)NC(c1ccccc1)C1CC1` (stereo not drawn), `O=C(Nc1ccc(N2CCN(Cc3ccccc3)CC2)cc1)c1cccc2cccnc12` is lower in “TSA(with NAD+) / Primary screening (TSA) / delta Tm (K)” value: 0.03 K for the first, 0.01 K for the second.

Compared with `COCCCn1ccc(Nc2nc(C)nc3[nH]ccc23)n1`, `Cc1nn2cccnc2c1C(=O)NCc1ccc(-c2nnn[nH]2)cc1` is lower in “TSA(with NAD+) / Primary screening (TSA) / delta Tm (K)” value: -0.03 K for the first, -0.06 K for the second.

First: O=C1NC(=O)c2ccccc2/C1=C\NNC(=O)C12CC3CC(CC(C3)C1)C2
Second: O=C1/C(=C/NNC(=O)C23CC4CC(CC(C4)C2)C3)c2ccccc2C(=O)N1Cc1ccccc1
The “TSA(with NAD+) / Primary screening (TSA) / delta Tm (K)” value of the first is lower: 0.48 K for the first, 0.56 K for the second.

Going from `O=C(CC12CC3CC(CC(C3)C1)C2)NN/C=C1/C(=O)N(Cc2ccccc2)C(=O)c2ccccc21` to `COc1ccc(CN2C(=O)/C(=C/NNC(=O)CC34CC5CC(CC(C5)C3)C4)c3ccccc3C2=O)cc1`, the “TSA(with NAD+) / Primary screening (TSA) / delta Tm (K)” value falls from 0.19 K to 0.06 K.

Compared with `CC1(C)CC(=O)C(=CNNC(=O)CC23CC4CC(CC(C4)C2)C3)C(=O)C1`, `COc1ccc(N2C(=O)/C(=C/NNC(=O)C34CC5CC(CC(C5)C3)C4)c3ccccc3C2=O)cc1` is higher in “TSA(with NAD+) / Primary screening (TSA) / delta Tm (K)” value: -0.06 K for the first, 0.18 K for the second.

First: COC(C)CN (stereo not drawn)
Second: Cc1ccc(OCCN)cc1
The “TSA(with NAD+) / Primary screening (TSA) / delta Tm (K)” value of the first is lower: -0.12 K for the first, 0.15 K for the second.

First: COc1cccc(-c2nc(CSc3nnc(-c4ccco4)n3Cc3ccccc3)cs2)c1
Second: Cc1ccc(-n2nnnc2SCc2nc3c(cnn3-c3ccccc3)c(=O)[nH]2)cc1
The “TSA(with NAD+) / Primary screening (TSA) / delta Tm (K)” value of the first is lower: -0.16 K for the first, -0.11 K for the second.

Going from `N#Cc1c2c(c(Cl)n3c1nc1ccccc13)CCCC2` to `Oc1cccc2c1Cc1c-2nc2ccc(Cl)cc2c1-c1ccccc1Cl`, the “TSA(with NAD+) / Primary screening (TSA) / delta Tm (K)” value rises from 0.03 K to 0.52 K.

Compared with `Cc1ccccc1-c1nnn(Cc2cc(=O)oc3c(C)c(C)ccc23)n1`, `Cc1cc(N(C)C)n2nc(C(F)(F)F)c(-c3ccccc3)c2n1` is higher in “TSA(with NAD+) / Primary screening (TSA) / delta Tm (K)” value: -0.18 K for the first, -0.05 K for the second.

Going from `NC(=O)NCc1ccc(C(=O)Nc2nc(-c3c[nH]c(C(N)=O)c3)cs2)cc1` to `COC(=O)c1cc(-c2csc(NC(=O)c3cccc(NC(=O)c4cnoc4C)c3)n2)c[nH]1`, the “TSA(with NAD+) / Primary screening (TSA) / delta Tm (K)” value rises from 0.11 K to 0.67 K.

Going from `COc1ccc(NC(=O)c2ccc(NC(=O)c3cnoc3C)cc2)cc1OCc1cccnc1` to `COc1ccc(C(=O)NC2CCCC2(C)CO)cc1-c1ccccn1` (stereo not drawn), the “TSA(with NAD+) / Primary screening (TSA) / delta Tm (K)” value falls from 0.05 K to -0.23 K.

Going from `CCCOc1ccc(C2C(C(=O)c3ccc(F)cc3)=C(O)C(=O)N2CCCN2CCOCC2)cc1` (stereo not drawn) to `Cc1ccc(-c2cc(C(=O)OC(C)C(=O)Nc3cccc([N+](=O)[O-])c3)[nH]n2)cc1` (stereo not drawn), the “TSA(with NAD+) / Primary screening (TSA) / delta Tm (K)” value rises from 0.06 K to 0.25 K.

Going from `CNc1cc(C)nc2c(-c3ccccc3)c(C(F)(F)F)nn12` to `Cc1cc(NN)n2nc(C(F)(F)F)c(-c3ccc(Cl)cc3)c2n1`, the “TSA(with NAD+) / Primary screening (TSA) / delta Tm (K)” value rises from -0.12 K to 0.37 K.

Compared with `O=C1/C(=C/c2ccc(Br)cc2F)Cc2c(O)cccc21`, `O=C(COC(=O)c1ccc2c(c1)S(=O)(=O)c1ccccc1C2=O)Nc1ncc(Cl)cc1Cl` is higher in “TSA(with NAD+) / Primary screening (TSA) / delta Tm (K)” value: 0.11 K for the first, 0.15 K for the second.

Compared with `CN1CCC(Sc2ccc3ccccc3c2)C1=O` (stereo not drawn), `CC(=C/c1ccccc1)/C=N/NC(=O)c1cc(-c2ccc(C)cc2)n[nH]1` is higher in “TSA(with NAD+) / Primary screening (TSA) / delta Tm (K)” value: -0.19 K for the first, 1.11 K for the second.

In the case of `Cn1cc(CCC(=O)NCC(=O)O)c2ccccc21`, the “TSA(with NAD+) / Primary screening (TSA) / delta Tm (K)” value is reported as -0.16 K.
